The nature of assay [1]: qHTS to identify inhibitors of the type 1 interferon - major histocompatibility complex class I in skeletal muscle: primary screen against the NCATS LOPAC collection (AID 1347405). The procedure, abridged:
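Immortalized human C25cl48 myoblasts with HiBiT knocked into endogenous HLA-B*08:01 were stimulated with 4.0 ng/ml IFN-beta and given compounds in a 7-point, 1:4.3 titration from 46 uM final; after 24 hrs, lytic HiBiT luminescence was read.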
(In general: In qHTS, concentration-response curves come from the screen itself.)

Assay [2] is described as follows: qHTS to identify inhibitors of the type 1 interferon - major histocompatibility complex class I in skeletal muscle: primary screen against the NCATS Pharmaceutical Collection (AID 1347407). The gist of the method:
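Cells were seeded with 4 ng/ml IFN-beta, incubated 1 h, then dosed with compounds over eight 1:5 steps up to 46 uM final. After 24 h at 37 C, HiBiT lytic reagent was added and luminescence read after 10 min lysis in the dark.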

A short description of assay [3]: qHTS for activators of Nrf2/ARE signaling pathway screened against the NCATS CANVASS Library (AID 1347391). The procedure, abridged:
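ARE-bla HepG2 beta-lactamase reporter cells, 2000 cells/well, were preincubated 5 h, then exposed to compounds (11-point series) for 16 h at 37C. CCF4 fluorescence (ex 405, em 460/530 nm) after 2 h at room temperature.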

Assay [4] can be described thus: qHTS for activators of dead-cell proteases activity screened against the NCATS CANVASS Library (AID 1347392). The procedure, abridged:
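HepG2 cells (2000/well) attached 18 h at 37C, then exposed 5 h to compounds (11-point qHTS). Dead-cell protease activity read as luminescence from cell-impermeant AAF-aminoluciferin substrate after 15 min at room temperature.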

Assay [5] can be described thus: qHTS for inhibitors of ER calcium dysfunction: SERCaMP assay screened against the NCATS CANVASS Library (AID 1347393). The procedure, abridged: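 qHTS in SH-SY5Y reporter cells: 16 h compound pretreatment, 4 h thapsigargin, then secreted Gaussia luciferase measured by luminescence.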
Assay [6] can be described thus: Vero-766 cells viability qHTS against the NCATS CANVASS Library: Counterscreen for Zika virus inhibition assay (AID 1347394). The procedure, abridged:
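This cytotoxicity counterscreen uses African green monkey Vero 766 cells in the absence of Zika virus. Compounds are incubated with cells for 72 h, and ATP-based luminescence reports viability.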

Assay [7] can be described thus: qHTS for inhibitors of Wild type Zika virus screened against the NCATS CANVASS Library (AID 1347396). The gist of the method: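 Vero 766 cells, 1000/well, o/n attach; cpds pin-transferred (11-pt qHTS); WT Zika added; 72 h, 37C, 5% CO2; CellTiter Glo lumi. Uninfected + vehicle = 100% inhibition.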
Assay [8] in a line: Viability qHTS for inhibitors of the SERCaMP assay screened against the NCATS CANVASS Library (AID 1347400). The procedure, abridged: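 SH-SY5Y-GLuc SERCaMP MJH297-derived cells (1000 cells/well) were pre-incubated 4 h at 37C, then exposed to compounds for 48 h. Viability was read as CellTiter-Glo luminescence; bortezomib served as positive control.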
Assay [9] can be described thus: Redox Reaction Profiling qHTS: Assay Interference Panel against the NCATS CANVASS Library (AID 1347401). The gist of the method:
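Resazurin (5 uM) conversion to resorufin measured with 200 uM DTT in 50 mM HEPES pH 7.3, 50 mM NaCl. Compounds tested in 11-point qHTS series. Fluorescence (ex 525/em 598 nm) read before and after 15 min dark incubation.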

The nature of assay [10]: qHTS for inhibitors of Rabies Virus screened against the NCATS CANVASS Library (AID 1347402; calls by dose curve).

Results on 30 molecules are retold here after PubChem BioAssay (NCATS).

Records with an inconclusive call do not appear. Values without a mark were called inactive. Active and inactive are the calls of the source. Unless noted, calls follow the shape of the dose curve; as a rule, active = well fitted curve in the direction sought with a large enough effect; inconclusive = small, poorly fitted or top-dose-only effect, or another doubt; inactive = no such curve, though single readings can be large; an effect the other way counts as inactive or inconclusive.

As to `Cc1cccc(C)c1NC1=NCCCS1`, the Potency result in assay [1] and in assay [2] was “inactive” in each case.

For the molecule `CC(O)(CS(=O)(=O)c1ccc(F)cc1)C(=O)Nc1ccc(C#N)c(C(F)(F)F)c1` (stereo not given), the Potency result in assay [1] was “inactive”.

`Cn1c(CCCC(=O)O)nc2cc(N(CCCl)CCCl)ccc21`: the Potency result in [1] and in assay [2] was “inactive” in each case.

Take `N#CC(C#N)=Cc1ccc(O)c(O)c1`: the Potency result in assay [1] and in assay [2] was “inactive” each time.

As to `NN=C(N)N`, the Potency result in assay [1] and in [2] was “inactive” each time.

Take `CC(=O)[C@H]1CC[C@H]2[C@@H]3CC[C@H]4C[C@H](O)CC[C@]4(C)[C@H]3C(=O)C[C@]12C`: the Potency result in [1] and in [2] was “inactive” each time.

Consider `CCCN1CCC[C@@H]2Cc3[nH]ncc3C[C@H]21`, for which the Potency entry in assay [1] and in assay [2] was “inactive” each time.

Turning to `COC[C@@H](NC(C)=O)C(=O)NCc1ccccc1`, in assay [2], the Potency result was “inactive”.

In the case of `Cc1ccc(S(=O)(=O)N[C@@H](CCCCN)C(=O)CCl)cc1`, the Potency result in assay [1] and in [2] was “inactive” throughout.

As for `COc1ccc(C(CN(C)C)C2(O)CCCCC2)cc1` (stereo not given), the Potency result in [1] and in [2] was “inactive” each time.

Consider `c1ccc(C2CC2)c(OCC2=NCCN2)c1`, for which the Potency entry in [1] and in [2] was “inactive” in each case.

Regarding `CC[C@@H](CO)NC(=O)[C@@H]1C=C2c3cccc4[nH]cc(c34)C[C@H]2N(C)C1`, the Potency result in assay [1] and in assay [2] was “inactive” throughout.

Turning to `NCC(O)c1ccc(O)cc1` (stereo not given), the molecule was called inactive in assay [3], in assay [4], in [5], in assay [6], in assay [7] and in assay [8]. In addition, the molecule was called inactive in assay [9] and in assay [10]. Further, the Potency entry in assay [1] and in [2] was “inactive” each time.

For `CCC1(C2=NCCN2)Cc2ccccc2O1` (stereo not given), the Potency result in [1] and in assay [2] was “inactive” throughout.

As for `CC(C)=CCOc1c2occc2cc2ccc(=O)oc12`, the Potency entry in assay [1] and in assay [2] was “inactive” each time.

As to `CC[C@@H](CO)NC(=O)[C@@H]1C=C2c3cccc4c3c(cn4C)C[C@H]2N(C)C1`, the Potency result in assay [1] and in [2] was “inactive” in each case.

As for `CC(CCc1ccccc1)NC(C)C(O)c1ccc(O)cc1` (stereo not given), the Potency entry in assay [1] and in assay [2] was “inactive” each time.

With `Nc1ccncc1`, the Potency entry in [1] and in assay [2] was “inactive” throughout.

With `CCCN1CCC[C@@H]2Cc3nc(N)ncc3C[C@H]21`, the Potency result in assay [1] and in assay [2] was “inactive” throughout.

With `COc1ccccc1N1CCNCC1`, the Potency entry in assay [1] and in [2] was “inactive” throughout.

As to `Cc1ncc(CNC(=O)N(CCCl)N=O)c(N)n1`, the Potency result in [1] and in assay [2] was “inactive” each time.

With `C[C@@H]1O[C@@H](O[C@H]2C[C@@H](O)[C@]3(CO)[C@H]4[C@H](O)C[C@]5(C)[C@@H](C6=CC(=O)OC6)CC[C@]5(O)[C@@H]4CC[C@]3(O)C2)[C@H](O)[C@H](O)[C@H]1O`, the Potency was 44.7 nM (active) in [1] and 52.8 nM (active) in assay [2].

Turning to `Cc1cccc(C)c1NC(=O)CN1CCCC1=O`, the Potency entry in assay [1] and in [2] was “inactive” in each case.

On to `N[C@@H]1C[C@H]1c1ccccc1`, for which, in assay [2], the Potency result was “inactive”.

As to `NCC(CC(=O)O)c1ccc(Cl)cc1` (stereo not given), the Potency entry in assay [1] is “inactive”. Further, the activity change, negative = inhibition in assay [2] is 3.65% [at 0.727 µM].

For the molecule `CNCC(O)c1ccc(O)cc1` (stereo not given), the Potency result in assay [1] and in assay [2] was “inactive” in each case.

Regarding `NCC1(CC(=O)O)CCCCC1`, the Potency entry in assay [1] and in assay [2] was “inactive” each time.

`O=C1NCN(c2ccccc2)C12CCN(CC1COc3ccccc3O1)CC2` (stereo not given): the Potency entry in [1] and in assay [2] was “inactive” throughout.

In the case of `CN1C[C@H](CNC(=O)OCc2ccccc2)C[C@@H]2c3cccc4c3c(cn4C)C[C@H]21`, the Potency result in assay [1] and in assay [2] was “inactive” each time.

For the molecule `CC(=O)[C@H]1CC[C@H]2[C@@H]3CC[C@H]4C[C@](C)(O)CC[C@]4(C)[C@H]3CC[C@]12C`, the Potency result in assay [1] and in [2] was “inactive” each time.
